Source: PubChem
MITF inh – MITF inhibition; 0.28% of 37,000 active; TRPM1 promoter luciferase, luminescence, 24 h; inhibition, % (concentration not given with the values); in the data active means inhibition above about 85%;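 further: human melanocyte line stably carrying TRPM1 promoter luciferase reporter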
NOMO-1 viab – STK33 inhibitor candidate reducing NOMO-1 cell viability | NOMO-1 AML viability, CellTiter-Glo luminescence, 72 h | inhibition, % (concentration not given with the values) | 7.5% of 37,000 active; in the data active means inhibition above about 80%
Shh pathway inh – blocks Sonic Hedgehog signaling; Shh-LIGHT2 Gli-luciferase reporter, 30 h; inhibition, % (no concentration beside the values); 2.1% of 22,000 active; AID 2313;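 active means mean inhibition across valid replicates above about 65%, limit read from the data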;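 further: pathway switched on by Shh-conditioned medium diluted 1 in 25 in low serum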
PD-1 reverse act – reversal of PD-1 mediated T-cell inhibition. activation, % (no concentration beside the values). primary human CD4 T cells, PD-L1 beads, CellTiter-Glo 96 h. 29,000 tested, under 10 active; call rule not given here;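 further: 0% = median vehicle wells and 100% = positive control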
Numbers without * were called inactive. The list is not random: actives were taken first. Their share in the collection is about 7.9%.

`C[C@@H]1CN([C@@H](C)CO)C(=O)c2cccc(NC(=O)Nc3ccc(C(F)(F)F)cc3)c2O[C@@H]1CN(C)Cc1ccc(C(=O)O)cc1` gave MITF inh -7, NOMO-1 viab -12, Shh pathway inh -16 and PD-1 reverse act 1.
`Cc1ccc(-c2csc3nnc(SCC(=O)c4ccc(Cl)c(Cl)c4)n23)cc1` gave MITF inh 32, NOMO-1 viab 103* and PD-1 reverse act -6.
Screening C[C@H]1CN([C@@H](C)CO)C(=O)c2cccc(NC(=O)Nc3ccc4c(c3)OCO4)c2O[C@H]1CN(C)Cc1ccccc1 returned MITF inh -5, NOMO-1 viab 65, Shh pathway inh 9 and PD-1 reverse act 2.
`C[C@@H]1CN([C@@H](C)CO)C(=O)c2cc(NS(=O)(=O)c3ccccc3)ccc2O[C@@H]1CN(C)Cc1ccc(-c2ccccc2)cc1` gave MITF inh 40 and NOMO-1 viab 115*.
Screening Cn1c(=N)n(CCCOc2ccc(F)cc2)c2ccccc21 returned MITF inh -15, NOMO-1 viab 94*, Shh pathway inh 58 and PD-1 reverse act -2.
CC(=O)N1CCN(c2ccc(OCC3CO[C@](Cn4ccnc4)(c4ccc(Cl)cc4Cl)O3)cc2)CC1 (stereo partly specified) was read as MITF inh 58, NOMO-1 viab 107* and Shh pathway inh 107*.
For C[C@H](CO)N1C[C@H](C)[C@H](CN(C)S(=O)(=O)c2ccc(Cl)cc2)Oc2ccc(NC(=O)Nc3ccc(C(F)(F)F)cc3)cc2CC1=O the results were MITF inh 50, NOMO-1 viab 134*, Shh pathway inh 72* and PD-1 reverse act -5.
Screening COc1ccc(CN(C)C[C@H]2Oc3ccc(NC(=O)Nc4ccc(OC)cc4)cc3C(=O)N([C@@H](C)CO)C[C@@H]2C)cc1 returned MITF inh -3 and NOMO-1 viab 13.
`C[C@@H]1CN([C@@H](C)CO)C(=O)Cc2cc(NC(=O)Nc3cccc4ccccc34)ccc2O[C@@H]1CN(C)Cc1ccc(C(F)(F)F)cc1` gave MITF inh 38, NOMO-1 viab 117*, Shh pathway inh 13 and PD-1 reverse act -6.
`C[C@H]1CN([C@@H](C)CO)C(=O)Cc2cc(NS(=O)(=O)c3ccc(Cl)cc3)ccc2O[C@@H]1CN(C)Cc1ccc(-c2ccccc2)cc1` gave MITF inh 18, NOMO-1 viab 124*, Shh pathway inh 15 and PD-1 reverse act -1.
C[C@@H]1CN([C@@H](C)CO)C(=O)c2cc(NC(=O)Nc3ccc(F)cc3)ccc2O[C@@H]1CN(C)S(=O)(=O)c1cccs1 was read as MITF inh -10, NOMO-1 viab 14, Shh pathway inh -4 and PD-1 reverse act 0.
`O=C(O)C(Cc1ccccc1)N1C(=O)C2C3C=CC(C3)C2C1=O` (stereo unspecified) gave MITF inh -22, NOMO-1 viab -1 and PD-1 reverse act 1.
`C[C@@H]1CN([C@@H](C)CO)C(=O)Cc2cc(NC(=O)Nc3ccc4c(c3)OCO4)ccc2O[C@@H]1CN(C)Cc1ccc2c(c1)OCO2` gave MITF inh 8, NOMO-1 viab 6, Shh pathway inh 6 and PD-1 reverse act -1.
COc1ccccc1N1CCN(CC(=O)Nc2ccc([N+](=O)[O-])cc2C(=O)Nc2ccccc2F)CC1 was read as MITF inh -11 and NOMO-1 viab 55.
Cc1c(CCC(=O)O)c(=O)oc2c(C)c(OCc3cccc4ccccc34)ccc12 was read as MITF inh -7 and NOMO-1 viab -12.
`C[C@H]1CN([C@@H](C)CO)C(=O)Cc2cc(NS(C)(=O)=O)ccc2O[C@H]1CN(C)Cc1ccc(C(=O)Nc2ccccc2N)cc1` gave MITF inh 7, NOMO-1 viab 84* and PD-1 reverse act -1.
For C[C@@H]1CN([C@@H](C)CO)C(=O)Cc2cc(NS(=O)(=O)c3cccs3)ccc2O[C@@H]1CN(C)Cc1ccc(C(=O)Nc2ccccc2N)cc1 the results were MITF inh 17, NOMO-1 viab 90* and PD-1 reverse act 0.
For C[C@@H]1CN([C@@H](C)CO)C(=O)Cc2cc(NC(=O)Nc3ccc4c(c3)OCO4)ccc2O[C@@H]1CN(C)S(=O)(=O)c1ccc(F)cc1 the results were MITF inh 4, NOMO-1 viab 2, Shh pathway inh 28 and PD-1 reverse act -1.
Screening Cc1cccc(Oc2coc3cc(OCC(=O)Nc4ccccc4C(F)(F)F)ccc3c2=O)c1 returned MITF inh -8, NOMO-1 viab 23 and PD-1 reverse act 0.
`C[C@H]1CN([C@@H](C)CO)C(=O)Cc2cc(NC(=O)Nc3ccc(C(F)(F)F)cc3)ccc2O[C@@H]1CN(C)S(=O)(=O)c1ccccc1` gave MITF inh 26, NOMO-1 viab 5 and PD-1 reverse act 2.
Screening CC1(C)Cc2nc3sc4c(SCC(=O)NCc5ccccc5)ncnc4c3cc2CO1 returned MITF inh -2, NOMO-1 viab 119* and PD-1 reverse act -7.
For CC(Oc1ccc2ccccc2c1)C(=O)NN (stereo unspecified) the results were MITF inh -10, NOMO-1 viab 21 and PD-1 reverse act 1.
`C[C@@H]1CN([C@H](C)CO)C(=O)c2cccc(NC(=O)CCCCCC(=O)Nc3ccccc3N)c2O[C@@H]1CN(C)Cc1ccc(Cl)c(Cl)c1` gave MITF inh 31, NOMO-1 viab 134* and PD-1 reverse act 0.
O=C(COc1cc(O)c2c(=O)c3ccccc3oc2c1)c1ccc(Br)cc1 was read as MITF inh 7, NOMO-1 viab 57 and PD-1 reverse act 2.
`C[C@H](CO)N1C[C@H](C)[C@H](CN(C)Cc2ccc(Cl)c(Cl)c2)Oc2c(NC(=O)C3CCCCC3)cccc2C1=O` gave MITF inh 25, NOMO-1 viab 92*, Shh pathway inh 10 and PD-1 reverse act -2.
Cc1ccc(S(=O)(=O)Nc2ccc3c(c2)CC(=O)N([C@H](C)CO)C[C@H](C)[C@H](CN(C)Cc2ccc(Cl)c(Cl)c2)O3)cc1 was read as MITF inh -14 and NOMO-1 viab 100*.
Screening C[C@H]1CN([C@@H](C)CO)C(=O)c2cccc(NC(=O)Nc3ccc4c(c3)OCO4)c2O[C@@H]1CN(C)Cc1ccccc1 returned MITF inh -27, NOMO-1 viab 55 and Shh pathway inh -7.
`C[C@@H]1CN([C@H](C)CO)C(=O)c2cccc(NC(=O)Nc3ccc4c(c3)OCO4)c2O[C@@H]1CN(C)Cc1ccc(-c2ccccc2)cc1` gave MITF inh -8, NOMO-1 viab 94*, Shh pathway inh 19 and PD-1 reverse act -2.
CC1(C)NCCC12C(=O)N(Cc1ccccc1)c1ccccc12 (stereo unspecified) was read as MITF inh 12, NOMO-1 viab 120*, Shh pathway inh 35 and PD-1 reverse act -1.
C[C@@H]1CN([C@H](C)CO)C(=O)c2cccc(NC(=O)Nc3ccc(C(F)(F)F)cc3)c2O[C@H]1CN(C)C(=O)Nc1ccc2c(c1)OCO2 was read as MITF inh 40, NOMO-1 viab 116*, Shh pathway inh -1 and PD-1 reverse act -6.
For CC(C)NC(=O)N(C)C[C@@H]1Oc2c(NC(=O)Nc3ccc(C(F)(F)F)cc3)cccc2C(=O)N([C@@H](C)CO)C[C@@H]1C the results were MITF inh -15, NOMO-1 viab 67, Shh pathway inh -43 and PD-1 reverse act -1.
For C[C@H]1CN([C@@H](C)CO)C(=O)c2cccc(NC(=O)Nc3ccc(F)cc3)c2O[C@@H]1CN(C)Cc1ccccc1 the results were MITF inh -11, NOMO-1 viab 101* and Shh pathway inh 53.
